# Reference: PubChem BioAssay (NCATS)
# Where “and” joins values, the source holds several entries; their conditions need not be identical. Equal values may be shown once. Records with an inconclusive call do not appear. Where a call stands in place of a potency, no number is given. Calls of active or inactive are those of the source. Unless noted, calls follow the shape of the dose curve; as a rule, active = well fitted curve in the direction sought with a large enough effect; inconclusive = small, poorly fitted or top-dose-only effect, or another doubt; inactive = no such curve, though single readings can be large; an effect the other way counts as inactive or inconclusive.
# Assays:
# [1] = biological target: Glucocorticoid receptor (Homo sapiens) (UniProt P04150); assay: GR-GFP Redistribution (AID 450;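 active = compounds whose dose series gives a full or clear partial fitted curve of increased nuclear translocation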; also: potency is read from the fitted curve at half-maximal effect); conditions: U2OS GR-GFP nuclear translocation, laser cytometry, 2 h
# Chain of Glucocorticoid receptor (Homo sapiens) (P04150 whole entry, looked up, the tested form may be a part): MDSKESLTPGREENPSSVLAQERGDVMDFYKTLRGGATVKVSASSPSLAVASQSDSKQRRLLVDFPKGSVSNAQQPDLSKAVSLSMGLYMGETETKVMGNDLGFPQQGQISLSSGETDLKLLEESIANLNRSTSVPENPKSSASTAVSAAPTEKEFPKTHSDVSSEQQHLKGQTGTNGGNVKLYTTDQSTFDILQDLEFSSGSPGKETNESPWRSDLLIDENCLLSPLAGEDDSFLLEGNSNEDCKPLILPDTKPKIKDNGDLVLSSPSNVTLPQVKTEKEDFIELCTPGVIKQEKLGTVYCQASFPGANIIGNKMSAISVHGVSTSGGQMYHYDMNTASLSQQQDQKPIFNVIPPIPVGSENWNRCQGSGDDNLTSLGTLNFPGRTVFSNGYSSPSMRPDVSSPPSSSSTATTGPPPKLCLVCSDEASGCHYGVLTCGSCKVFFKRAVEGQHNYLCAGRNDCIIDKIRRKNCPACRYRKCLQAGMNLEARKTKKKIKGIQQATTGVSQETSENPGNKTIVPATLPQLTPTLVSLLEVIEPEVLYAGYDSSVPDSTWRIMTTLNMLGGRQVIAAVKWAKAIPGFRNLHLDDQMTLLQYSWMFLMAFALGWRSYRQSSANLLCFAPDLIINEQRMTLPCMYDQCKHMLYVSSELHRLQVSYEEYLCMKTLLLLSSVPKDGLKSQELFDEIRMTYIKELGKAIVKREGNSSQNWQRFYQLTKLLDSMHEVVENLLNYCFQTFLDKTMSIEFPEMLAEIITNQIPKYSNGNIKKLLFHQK
# [2] = biological target: Glucocorticoid receptor (Homo sapiens) (UniProt P04150); assay: GR-EFC Redistribution (AID 451; calls by dose curve; also: potency is read from the fitted curve at half-maximal effect); conditions: CHO-K1 GR-EFC translocation, beta-gal luminescence, 2 h
# Summary of the method: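 Translocation of GR-ED fusion to nuclear EA restores b-gal, read by luminescence after 1 h room-temperature detection. Engineered CHO-K1 biosensor cells, 1,000/well, exposed 2 h at 37 C to titrations up to 46 uM final.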
# [3] = biological target: Guanine nucleotide-binding protein G(i) subunit alpha-1 (Homo sapiens) (UniProt P63096); assay: qHTS Assay for Inhibitors of RGS12 GoLoco Motif Activity (Green Fluorophore) (AID 879);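 also: negative values mean loss of peptide binding seen as reduced polarization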
# Chain of Guanine nucleotide-binding protein G(i) subunit alpha-1 (Homo sapiens) (P63096 whole entry, looked up): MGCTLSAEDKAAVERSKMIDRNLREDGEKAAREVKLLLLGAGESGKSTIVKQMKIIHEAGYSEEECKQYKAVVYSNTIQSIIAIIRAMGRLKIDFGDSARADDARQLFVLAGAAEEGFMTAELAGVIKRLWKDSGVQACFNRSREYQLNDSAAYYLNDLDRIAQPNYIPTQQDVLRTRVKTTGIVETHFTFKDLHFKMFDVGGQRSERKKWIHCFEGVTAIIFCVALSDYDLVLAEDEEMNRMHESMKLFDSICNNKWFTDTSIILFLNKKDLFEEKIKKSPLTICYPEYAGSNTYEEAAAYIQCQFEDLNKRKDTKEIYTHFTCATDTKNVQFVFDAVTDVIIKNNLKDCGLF
# Summary of the method: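 A drop in FITC polarization marked displacement of the FITC-tagged RGS12 GoLoco peptide (10 nM) from Gαi1 (50 nM). Compounds were incubated 10 min at room temperature in Tris pH 7.5 buffer containing 150 mM NaCl, 0.1 mM GDP and 0.05% NP40; unlabeled peptide titration served as control.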
# [4] = qHTS Assay for Identification of Small Molecule Agonists for Thrombopoietin (TPO) Signaling Pathway (AID 917)
# Summary of the method: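 Stimulation at the TPO EC50 (26 pM final) was used to detect activators. Ba/F3 mouse cells bearing human TPO receptor and a luciferase reporter under the Glycoprotein IIb promoter were exposed to compounds for 24 hrs at 37 C.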
# [5] = biological target: Muscarinic acetylcholine receptor M1 (Rattus norvegicus) (UniProt P08482); assay: qHTS Assay for Antagonists of Acetylcholine Muscarinic M1 Receptor: Kinetic Measurement of Intracellular Calcium Response (AID 943);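 also: Fluo-4 calcium signal as peak divided by basal fluorescence over 4 min; nearly all actives have a fitted effect of over 75% in size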
# Chain of Muscarinic acetylcholine receptor M1 (Rattus norvegicus) (P08482 whole entry, looked up): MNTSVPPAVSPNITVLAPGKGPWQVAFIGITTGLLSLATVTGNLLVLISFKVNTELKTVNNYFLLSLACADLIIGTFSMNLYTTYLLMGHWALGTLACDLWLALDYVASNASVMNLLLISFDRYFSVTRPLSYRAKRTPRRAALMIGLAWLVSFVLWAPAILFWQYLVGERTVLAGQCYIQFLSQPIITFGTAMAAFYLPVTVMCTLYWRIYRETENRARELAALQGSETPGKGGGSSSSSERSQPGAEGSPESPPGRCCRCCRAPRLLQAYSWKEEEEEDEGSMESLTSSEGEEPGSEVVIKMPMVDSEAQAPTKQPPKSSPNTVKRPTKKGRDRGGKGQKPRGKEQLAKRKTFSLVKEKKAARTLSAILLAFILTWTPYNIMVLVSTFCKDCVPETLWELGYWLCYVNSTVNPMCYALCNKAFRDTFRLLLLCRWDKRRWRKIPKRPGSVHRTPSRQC
# Summary of the method: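 Antagonism is measured as inhibition of the carbachol-evoked calcium rise in CHO cells transfected with rat M1. Cells are dye-loaded, exposed to compound for 10 min, then stimulated with 100 nM carbachol (EC80).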
# [6] = biological target: Muscarinic acetylcholine receptor M1 (Rattus norvegicus) (UniProt P08482); assay: qHTS Assay for Antagonists of Acetylcholine Muscarinic M1 Receptor: Measurement of IP-One Response (AID 944); also: nearly all actives have a fitted effect of over 75% in size
# Summary of the method: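 Antagonist mode with rat M1 receptor transfected into CHO cells. Compound is added first for 10 min, carbachol at its EC80 follows for 30 min, and lysis reagents then allow TR-FRET detection of accumulated IP1.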
# [7] = biological target: Pyruvate kinase (Leishmania mexicana) (UniProt Q27686); assay: qHTS Validation Assay for Inhibitors of Leishmania Mexicana Pyruvate Kinase (AID 945)
# Chain of Pyruvate kinase (Leishmania mexicana) (Q27686 2-499 E452W): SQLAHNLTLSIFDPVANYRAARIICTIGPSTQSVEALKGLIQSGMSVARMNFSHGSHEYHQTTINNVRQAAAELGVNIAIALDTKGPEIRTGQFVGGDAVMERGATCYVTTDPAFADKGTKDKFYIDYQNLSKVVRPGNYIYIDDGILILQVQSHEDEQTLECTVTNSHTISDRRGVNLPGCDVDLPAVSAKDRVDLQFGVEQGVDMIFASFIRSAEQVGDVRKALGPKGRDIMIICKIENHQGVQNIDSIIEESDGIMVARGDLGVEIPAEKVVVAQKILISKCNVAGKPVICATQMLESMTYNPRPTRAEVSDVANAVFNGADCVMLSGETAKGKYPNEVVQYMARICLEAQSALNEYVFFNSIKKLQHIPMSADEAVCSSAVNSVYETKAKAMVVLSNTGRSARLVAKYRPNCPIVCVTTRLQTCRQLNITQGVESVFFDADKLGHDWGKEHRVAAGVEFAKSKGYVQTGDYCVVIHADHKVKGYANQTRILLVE
# Summary of the method: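 The enzyme is a highly purified E451W mutant of LmPYK used at 0.2 nM. It converts 0.5 mM PEP and 0.1 mM ADP over 1 h at room temperature; product ATP is quantified by luciferase luminescence relative to DMSO controls.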
# [8] = biological target: Alpha-galactosidase (Coffea arabica) (UniProt Q42656); assay: Counterscreen for Glucocerebrosidase Inhibitors: qHTS Assay for Coffee Bean alpha-Galactosidase at pH 4.5 (AID 957)
# Chain of Alpha-galactosidase (Coffea arabica) (Q42656 whole entry, looked up): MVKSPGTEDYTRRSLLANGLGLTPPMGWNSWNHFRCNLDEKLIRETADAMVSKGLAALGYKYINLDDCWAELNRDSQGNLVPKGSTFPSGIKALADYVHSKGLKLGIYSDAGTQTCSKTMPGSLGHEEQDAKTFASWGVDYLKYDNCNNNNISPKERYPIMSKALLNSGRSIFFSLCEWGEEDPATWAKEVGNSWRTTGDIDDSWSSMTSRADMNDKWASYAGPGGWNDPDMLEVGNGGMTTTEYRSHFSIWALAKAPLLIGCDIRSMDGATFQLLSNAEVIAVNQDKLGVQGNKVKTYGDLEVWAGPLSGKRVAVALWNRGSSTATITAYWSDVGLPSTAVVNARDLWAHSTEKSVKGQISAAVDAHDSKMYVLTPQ
# Summary of the method: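 Enzyme is added first (2 nM final), then compounds titrated from 0.7 nM to 77 uM, then 80 uM 4-methylumbelliferyl alpha-D-galactopyranoside; after 20 min at room temperature a pH 10 NaOH/glycine stop precedes fluorescence reading at 365/440 nm.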
# [9] = biological target: Alpha-galactosidase A (Homo sapiens) (UniProt P06280); assay: Counterscreen for Glucocerebrosidase Inhibitors: qHTS Assay for Human alpha-Galactosidase at pH 4.5 (AID 992)
# Chain of Alpha-galactosidase A (Homo sapiens) (P06280 whole entry, looked up): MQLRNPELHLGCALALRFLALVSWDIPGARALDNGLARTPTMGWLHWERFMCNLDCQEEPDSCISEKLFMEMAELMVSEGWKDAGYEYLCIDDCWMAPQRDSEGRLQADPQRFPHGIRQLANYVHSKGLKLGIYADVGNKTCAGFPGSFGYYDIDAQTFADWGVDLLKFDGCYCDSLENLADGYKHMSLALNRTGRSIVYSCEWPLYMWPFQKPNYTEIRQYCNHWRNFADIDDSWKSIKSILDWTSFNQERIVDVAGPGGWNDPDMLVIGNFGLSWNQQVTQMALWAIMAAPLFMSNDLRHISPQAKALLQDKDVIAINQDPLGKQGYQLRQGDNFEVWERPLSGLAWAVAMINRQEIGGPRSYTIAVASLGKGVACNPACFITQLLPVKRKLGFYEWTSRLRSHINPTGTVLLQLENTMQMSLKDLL
# Summary of the method: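 Citrate buffer pH 4.5, Tween-20 0.005%. Enzyme 2 nM, substrate 80 uM, 20 min RT. Stop pH 10. Fluorescence Ex 365/Em 440. AC50 by Hill fit.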
# [10] = biological target: Alpha-galactosidase (Coffea arabica) (UniProt Q42656); assay: Counterscreen for Glucocerebrosidase Inhibitors: qHTS Assay for Coffee Bean alpha-Galactosidase at pH 5.9 (AID 998)
# Summary of the method: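 Fluorogenic 4-MU substrate hydrolysis, 80 uM substrate and 2 nM coffee bean alpha-galactosidase, pH 5.9 citrate buffer, 20 min at room temperature, then NaOH/glycine stop. Titration 0.7 nM–77 uM, normalized to no-enzyme and enzyme controls, AC50 via Hill equation.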
# [11] = Validation of Assay for Modulators of Lamin A Splicing (AID 1459; active = well fitted curve in the direction sought with a large enough effect in the signal ratio; the % refers to the signal ratio;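 also: cells exposed to compound for two days before reading; ratio rise marks activators and ratio drop marks inhibitors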)
# Summary of the method: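 S3 HeLa stably expressing lamin A-EGFP splicing minigene and DsRed2, 600 cells/well in Opti-MEM with 2% FBS, treated 48 h at 37C; laser-scanning cytometry gives GFP/RFP total intensity ratio; ancitabine positive control, 0.5% DMSO vehicle.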
# [12] = qHTS Assay for Lipid Storage Modulators (AID 1519; calls by dose curve); conditions: Drosophila S3 cells, BODIPY lipid droplet/cell ratio, laser cytometry, cells loaded with oleic acid
# Summary of the method: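 Cells seeded at 5,000 per well were treated with compounds over a concentration series and loaded with oleic acid (400 uM, as added). Lipid droplet fluorescence (488 nm excitation, 500-530 nm channel) was read by laser-scanning cytometry and normalized to 20 uM Triacsin C.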
# [13] = biological target: DNA repair nuclease/redox regulator APEX1 (Homo sapiens) (UniProt P27695); assay: qHTS Validation Assay for Inhibitors of the Human Apurinic/apyrimidinic Endonuclease 1 (APE1) (AID 1705;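 also: TAMRA fluorescence gain over two minutes as APE1 cuts a quenched THF abasic duplex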)
# Chain of DNA repair nuclease/redox regulator APEX1 (Homo sapiens) (P27695 whole entry, looked up): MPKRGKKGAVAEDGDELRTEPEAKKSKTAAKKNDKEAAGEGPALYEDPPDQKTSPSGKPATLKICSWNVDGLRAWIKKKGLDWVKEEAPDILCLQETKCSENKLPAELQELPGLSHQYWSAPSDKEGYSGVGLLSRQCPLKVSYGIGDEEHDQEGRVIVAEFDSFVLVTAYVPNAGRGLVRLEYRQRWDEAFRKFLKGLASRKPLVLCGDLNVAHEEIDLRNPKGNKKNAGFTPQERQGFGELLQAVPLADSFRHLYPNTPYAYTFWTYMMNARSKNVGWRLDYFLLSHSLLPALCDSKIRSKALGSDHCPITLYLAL
# Summary of the method: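 Fluorogenic double-stranded THF abasic-site substrate (5'-TAMRA/3'-BHQ-2), 50 nM final. Enzyme preincubated with compound 15 min at room temperature, then substrate added. Kinetic fluorescence (ex 525/em 598 nm) read three times at 60 s intervals; activity taken as third-minus-first read difference.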
# [14] = Counterscreen for APE1 Inhibitors: Fluorescent Dye Displacement Validation Assay (AID 1707)
# Summary of the method: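 Signal: ThO fluorescence (ex 480 nm/em 540 nm) on binding 50 nM dsDNA; displacement by test compound reduces it. Conditions: 250 nM dye, 50 mM Tris-HCl pH7.5, 2 mM MgCl2, 50mM NaCl, 0.01% Tween-20.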
# [15] = qHTS for differential inhibitors of proliferation of Plasmodium falciparum line 7G8 (AID 1815);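 also: parasite growth measured after three days of incubation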
# [16] = qHTS for differential inhibitors of proliferation of Plasmodium falciparum line GB4 (AID 1816); conditions: Potency: Plasmodium falciparum GB4 proliferation inhibition;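 also: parasite growth measured after 72 h incubation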
# [17] = qHTS for differential inhibitors of proliferation of Plasmodium falciparum line 3D7 (AID 1876);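 also: parasite growth measured after three days of culture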
smiles,measurement,setting,value
N[C@@H](Cn1cc(I)c(=O)[nH]c1=O)C(=O)O,Potency,[1],> 46 µM (inactive)
same,Potency,[2],> 46 µM (inactive)
same,outcome,[3],inactive
same,outcome,[4],inactive
same,Potency,[5],inactive
same,Potency,[6],inactive
same,outcome,[7],inactive
same,outcome,[8],inactive
same,outcome,[9],inactive
same,outcome,[10],inactive
same,outcome,[11],inactive
same,"activity change, negative = inhibition",[12]; at 57.5 µM (top of the series),1.49% (inactive) and 0.139% (inactive)
same,max response,[12]; measured here: cell count channel max response,1.2% and -23.8%
same,max response,[12]; measured here: lipid channel max response,4.16% and -23.5%
same,Potency,[13],inactive
same,Potency,[14],inactive
same,Potency,[15],inactive
same,Potency,[16],inactive
same,Potency,[17],inactive
